Assay [1] is described as follows: HepG2 liver cancer cell viability effects, profiling panel, resazurin fluorescence, 24 h, PK04 Diversity Set (AID 1172). Also: test concentration not given here. Particulars: higher = more signal. (In general: Resazurin is reduced to fluorescent resorufin, in cell work by metabolically active cells.)
The nature of assay [2]: basal S. cerevisiae growth modulation, no modifier, primary screen, OD600, strain BY4716, 24 h, basal condition (AID 1173). As to conditions: OD600, 24 h, higher = more signal, called active from +8 up or from −8 down.
Assay [3] is described as follows: MM1S myeloma cell viability, profiling panel, resazurin fluorescence, basal, 24 h, PK04 Diversity Set (AID 1174).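 Also: MM1S multiple myeloma cell line; test concentration not given here.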 Particulars: higher = more signal, called active from +8 up or from −8 down.
For assay [4], the target named is Dihydroorotate dehydrogenase (quinone), mitochondrial (Plasmodium falciparum (isolate 3D7)) (UniProt Q08210). The experiment in a line: PfDHODH enzyme inhibitors, primary screen, biochemical, C-terminal His tag, absorbance 600 nm (AID 1175).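 Also: recombinant parasite enzyme with a five histidine tag at its C terminus; test concentration not given here.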 Particulars: DCIP absorbance 600 nm, higher = more signal, called active from +8 up or from −8 down.
Chain of Dihydroorotate dehydrogenase (quinone), mitochondrial (Plasmodium falciparum (isolate 3D7)) (Q08210 whole entry, looked up): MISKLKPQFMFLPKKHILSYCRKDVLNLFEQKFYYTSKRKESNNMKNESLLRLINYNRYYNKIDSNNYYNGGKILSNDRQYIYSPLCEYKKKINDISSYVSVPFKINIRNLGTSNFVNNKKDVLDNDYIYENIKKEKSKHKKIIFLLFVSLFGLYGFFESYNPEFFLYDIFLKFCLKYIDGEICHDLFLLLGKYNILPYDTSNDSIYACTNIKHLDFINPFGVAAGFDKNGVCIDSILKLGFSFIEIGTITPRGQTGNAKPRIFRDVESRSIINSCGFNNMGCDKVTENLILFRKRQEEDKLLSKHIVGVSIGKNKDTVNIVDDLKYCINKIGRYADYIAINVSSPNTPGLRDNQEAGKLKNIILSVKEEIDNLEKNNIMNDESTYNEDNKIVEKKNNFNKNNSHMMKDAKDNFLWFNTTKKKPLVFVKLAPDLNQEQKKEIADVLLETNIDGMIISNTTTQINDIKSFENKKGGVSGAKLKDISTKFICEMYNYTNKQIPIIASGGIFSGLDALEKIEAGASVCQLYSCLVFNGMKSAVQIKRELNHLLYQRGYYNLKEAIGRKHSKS
The nature of assay [5]: P. aeruginosa biofilm formation inhibitors, primary screen, strain PAO1, LB-PBS medium, absorbance 600 nm (AID 1176). Also: test concentration not given here. As to conditions: P. aeruginosa PAO1 growth/biofilm, A600, 12 h; higher = more signal.
The nature of assay [6]: S. cerevisiae RM11-1a growth modifiers, primary screen, strain RM11-1a, OD600, basal, 24 h (AID 1177).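 Also: cultures grown under basal conditions with no added stressor; test concentration not given here.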 As to conditions: OD600, 24 h, higher = more signal, called active from +8 up or from −8 down.
Assay [7] is described as follows: E. coli acrAB mutant growth effects, primary screen, E. coli filamentation inducers, strain DRC39, OD650, 24 h (AID 1178).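 Also: growth measured as culture turbidity by optical density at 650 nm; test concentration not given here.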 Particulars: higher = more signal, called active from +8 up or from −8 down.
Assay [8] is described as follows: E. coli acrAB mutant growth effects, primary screen, E. coli filamentation inducers, strain DRC39, OD650, 48 h (AID 1179).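 Also: screen aims at cell division blockers that make cells filament.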 Particulars: E. coli DRC39 delta-acrAB growth, higher = more signal, called active from +8 up or from −8 down.
Assay [9] is described as follows: RPMI8226 myeloma cell viability, profiling panel, resazurin fluorescence, basal, 24 h, PK04 Diversity Set (AID 1180).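 Also: RPMI8826 multiple myeloma cell line at 5000 cells per well; test concentration not given here.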 As to conditions: higher = more signal.
Assay [10] has as its target E3 ubiquitin-protein ligase XIAP (Homo sapiens) (UniProt P98170). The assay can be described thus: XIAP binders, primary screen, biophysical, small-molecule microarray, fluorescence 635 nm (AID 1181).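 Also: score merges 667 nm emission and signal to noise over triplicate slides.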 As to conditions: small-molecule microarray binding, higher = more signal.

Activity calls are given as the source filed them. Unless noted, no rule for the calls is given here.

The values that follow come from PubChem BioAssay.

Chain of E3 ubiquitin-protein ligase XIAP (Homo sapiens) (P98170 whole entry, looked up): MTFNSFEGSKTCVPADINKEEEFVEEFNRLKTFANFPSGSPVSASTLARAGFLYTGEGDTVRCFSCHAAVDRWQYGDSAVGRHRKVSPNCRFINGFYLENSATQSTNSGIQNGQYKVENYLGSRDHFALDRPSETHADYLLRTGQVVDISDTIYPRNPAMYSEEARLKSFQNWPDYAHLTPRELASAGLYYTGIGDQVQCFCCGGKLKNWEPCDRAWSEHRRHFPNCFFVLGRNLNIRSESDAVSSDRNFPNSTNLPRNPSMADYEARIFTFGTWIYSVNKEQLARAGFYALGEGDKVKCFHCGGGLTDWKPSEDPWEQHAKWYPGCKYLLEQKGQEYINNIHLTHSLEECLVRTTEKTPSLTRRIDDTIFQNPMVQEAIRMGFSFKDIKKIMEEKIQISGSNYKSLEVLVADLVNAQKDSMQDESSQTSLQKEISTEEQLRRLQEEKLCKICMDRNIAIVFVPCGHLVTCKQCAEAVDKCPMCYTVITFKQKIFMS

Take `C[N+](C)(C)CCCC[C@@H]1NC(=O)[C@@H]2C[C@H](C(=O)NCCCCCN)[C@H](c3cccc(OCCO)c3)N2C1=O`: the z-score in assay [1] was -0.85; in assay [2], -0.749 (inactive); in assay [3] it was -1.23 (inactive); in [5] it was 0.131 (inactive); in [6], 0.527 (inactive); in [7], 0.0148 (inactive). Moreover, the z-score was 0.597 (inactive) in assay [8] and 0.0758 in [9]. Moreover, the values for the composite z-score in assay [4] and in [10] were -0.76 (inactive) and 0.191, respectively.
Regarding `[N-]=[N+]=NCc1ccccc1C[C@]1(C(=O)NCC(O)CO)N=C(c2ccc(OCCCO)cc2)O[C@H]1c1ccccc1` (stereo not given in full), the z-score in assay [1] is -0.237; in assay [2] it was -1.16 (inactive); in assay [3] it was -0.525 (inactive); in assay [5], 0.826 (inactive); in assay [6], 0.125 (inactive); in assay [7], -0.376 (inactive). For the same compound, the z-score in assay [8] is -0.193 (inactive); in [9], -0.977. Further, the composite z-score was 0.105 (inactive) in [4] and 0.035 in assay [10].
Take `C=CCNC(=O)[C@@H]1[C@H]2C(=O)O[C@H](c3ccccc3)[C@H](c3ccccc3)N2[C@H](c2ccc(OCCO)cc2)[C@@]12C(=O)Nc1ccc(C#Cc3ccc(OC)cc3)cc12`: the z-score in [1] was -0.662; in assay [2], 1.84 (inactive); in assay [3], -0.718 (inactive); in assay [5], 1.81 (inactive); in assay [6] it was 2.6 (inactive); in assay [7], -1.48 (inactive). In addition, the z-score in assay [8] was -1.2 (inactive); in assay [9], -1.25. Besides, the values for the composite z-score in [4] and in assay [10] were -4.91 (inactive) and 0.0181, respectively.
With `COCC(=C=CC[C@H](O)c1ccccc1OCCO)C[C@H](O)c1cc(Cl)cc(Cl)c1O`, the z-score was -1.18 in assay [1]; -19 (active) in assay [2]; -0.627 (inactive) in assay [3]; -0.0828 (inactive) in [5]; -22.2 (active) in [6]; 0.275 (inactive) in assay [7]. The z-score in [8] was 0.0273 (inactive); in [9] it was -0.207. For the same compound, the composite z-score is -9.33 (active) in assay [4] and -0.0559 in [10].
As to `CCCC=C(CCC)[C@@H](NC(=O)Oc1ccc(F)cc1)c1ccc(C(=O)OC)cc1`, the z-score in [1] is 1.01; in [2], 1.21 (inactive); in assay [3], 0.0374 (inactive); in [5], 0.535 (inactive); in assay [6], 1.2 (inactive); in assay [7] it was -0.0379 (inactive). In addition, the z-score in [8] was 0.0821 (inactive); in assay [9] it was -1.94. Besides, the composite z-score in assay [4] is 0.58 (inactive); in [10], 0.248.
As to `C=C(CCCC)C(=O)CC[C@H](OC(C)=O)c1cccc(OCCO)c1`, the z-score in [1] is 0.0379; in assay [2], -1.43 (inactive); in assay [3], -0.602 (inactive); in [5], -0.387 (inactive); in assay [6], -0.561 (inactive); in [7], -0.878 (inactive). Besides, the z-score in [8] was -0.873 (inactive); in assay [9], -0.482. The composite z-score in [4] is -1.08 (inactive); in assay [10], -0.0746.
Turning to `C#CCN(CC1=CCCCC1)[C@H](c1ccccc1Br)[C@@H](O)Cc1ccccc1`, the z-score in [1] is 1.47; in [2], -2.52 (inactive); in assay [3] it was 1.05 (inactive); in assay [5], 0.236 (inactive); in assay [6], 0.404 (inactive); in [7], 0.657 (inactive). The figures for the z-score in assay [8] and in assay [9] were 0.406 (inactive) and -0.486, respectively. In addition, the figures for the composite z-score in assay [4] and in assay [10] were 0.0019 (inactive) and -0.209, respectively.
Regarding `COC(=O)C=C(CC(O)c1cccc(Cl)c1)OC` (stereo not given), the z-score in assay [1] is -0.0421; in assay [2], -11.9 (active); in assay [3], 0.427 (inactive); in assay [5], -1.07 (inactive); in [6], -1.85 (inactive); in assay [7], -0.246 (inactive). Further, the results for the z-score in assay [8] and in assay [9] were 0.861 (inactive) and -0.219, respectively. Also, the results for the composite z-score in [4] and in assay [10] were -1 (inactive) and -0.169, respectively.
With `O=C1OCCC/C=C\[C@H]2OC34C=CCN(Cn5nnc6ccccc65)C(=O)[C@H]3N(CCCCCCO)C(=O)[C@@H]4C12` (stereo not given in full), the z-score was 1.14 in [1]; -1.45 (inactive) in assay [2]; 0.651 (inactive) in assay [3]; 1.07 (inactive) in [5]; -1.16 (inactive) in [6]; 1.09 (inactive) in assay [7]. The figures for the z-score in assay [8] and in [9] were 1.18 (inactive) and 0.598, respectively. For the same compound, the composite z-score is -0.332 (inactive) in assay [4] and -0.203 in assay [10].
Take `NCCCCCNC(=O)[C@@H]1C[C@@H]2C(=O)N[C@@H](Cc3ccccc3)C(=O)N2[C@@H]1c1cccc(OCCO)c1`: the z-score in assay [1] was -0.837; in assay [2], 1.04 (inactive); in assay [3] it was -0.104 (inactive); in [5] it was 0.174 (inactive); in assay [6], 0.606 (inactive); in assay [7], -0.297 (inactive). The z-score was -0.457 (inactive) in [8] and -0.603 in [9]. Further, the composite z-score in [4] is 0.251 (inactive); in assay [10] it was 0.416.
For the compound `C=CCNC(=O)[C@@H]1[C@H]2C(=O)O[C@H](c3ccccc3)[C@H](c3ccccc3)N2[C@H](c2ccc(OCCO)cc2)[C@@]12C(=O)Nc1ccc(C#CCCO)cc12`, the z-score in assay [1] is -0.13; in assay [2], 1.02 (inactive); in assay [3] it was -0.185 (inactive); in assay [5] it was 1.66 (inactive); in assay [6], -0.114 (inactive); in [7] it was -0.194 (inactive). In addition, the z-score is 0.184 (inactive) in assay [8] and -0.114 in [9]. Besides, the results for the composite z-score in [4] and in assay [10] were -1.24 (inactive) and -0.157, respectively.
As for `CCOC(=O)C[C@H]1[C@H](OC(=O)c2ccc(C(=O)c3ccccc3)cc2)[C@@H](NC(=O)c2ccc(-c3ccccc3)cc2)c2cc(OCCCO)ccc2N1C(=O)c1ccccc1`, the z-score in [1] is -0.587; in [2], -0.0317 (inactive); in assay [3], -0.27 (inactive); in [5], 0.0429 (inactive); in [6] it was -0.469 (inactive); in assay [7], -0.486 (inactive). Moreover, the z-score was -0.566 (inactive) in [8] and -0.387 in [9]. Further, the composite z-score in assay [4] is -0.972 (inactive); in [10], 0.0153.
As to `C=CC[C@@]1(C(=O)N(C)C)N=C(c2ccc(OCCCO)cc2)O[C@@H]1c1ccccc1N=[N+]=[N-]`, the z-score in assay [1] was -0.614; in [2] it was 0.093 (inactive); in assay [3], -2.82 (inactive); in assay [5], 0.314 (inactive); in assay [6], 0.274 (inactive); in assay [7], -0.112 (inactive). The z-score was 0.0912 (inactive) in [8] and -1.71 in assay [9]. The figures for the composite z-score in [4] and in [10] were -0.007 (inactive) and 0.0794, respectively.
